Screens from PubChem.
PD-1 reversal = activators reversing PD-1 mediated T-cell inhibition. primary human CD4 T cells, PD-L1 beads, CellTiter-Glo 96 h. activation, % (test concentration not listed). 29,000 tested, under 10 active; call rule not given here;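 also: 0% = median vehicle wells and 100% = positive control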
STK33 kin inh = inhibitors of human STK33 kinase; ADP-Glo luminescence, MBP substrate; inhibition, % at 12.5 µM; 27,000 compounds, 0.44% hits; AID 2322; in the data active = inhibition above about 20%
Target sequence (Q9BYT3 whole entry, looked up): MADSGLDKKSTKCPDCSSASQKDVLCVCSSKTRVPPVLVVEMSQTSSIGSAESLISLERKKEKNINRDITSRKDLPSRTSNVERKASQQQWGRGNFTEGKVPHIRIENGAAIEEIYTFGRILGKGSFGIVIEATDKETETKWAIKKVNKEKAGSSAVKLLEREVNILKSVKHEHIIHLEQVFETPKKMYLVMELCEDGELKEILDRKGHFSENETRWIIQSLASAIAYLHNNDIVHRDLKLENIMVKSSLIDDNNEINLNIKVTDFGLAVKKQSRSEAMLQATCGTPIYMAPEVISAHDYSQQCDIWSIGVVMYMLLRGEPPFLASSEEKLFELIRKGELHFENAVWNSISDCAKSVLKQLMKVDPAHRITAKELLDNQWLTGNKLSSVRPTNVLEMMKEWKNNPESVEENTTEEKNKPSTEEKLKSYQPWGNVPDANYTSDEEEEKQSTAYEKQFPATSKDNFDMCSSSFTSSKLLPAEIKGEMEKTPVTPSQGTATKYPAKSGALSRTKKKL
NOMO-1 viab = STK33 inhibitor candidate reducing NOMO-1 cell viability; NOMO-1 AML viability, CellTiter-Glo luminescence, 72 h; inhibition, % (no concentration beside the values); 37,000 compounds, 7.5% hits; in the data active = inhibition above about 80%
Starred values were filed as active, the others as inactive; ? = inconclusive; / = not tested or not shown. The sample as a whole holds a higher share of hits than the screen did.

SMILES	PD-1 reversal	STK33 kin inh	NOMO-1 viab
C[C@@H]1CN([C@@H](C)CO)C(=O)c2cccc(NC(=O)Nc3ccc(C(F)(F)F)cc3)c2O[C@@H]1CN(C)Cc1ccc(C(F)(F)F)cc1	-3.1	/	?
C[C@@H]1CCCCO[C@H](CN(C)S(=O)(=O)c2ccc(Cl)cc2)[C@@H](C)CN([C@H](C)CO)C(=O)c2cc(NC(=O)Nc3ccc(C(F)(F)F)cc3)ccc2O1	-5.2	1.1	98.5*
C[C@H]1CN([C@@H](C)CO)C(=O)c2cc(NC(=O)Nc3ccc4c(c3)OCO4)ccc2O[C@@H]1CN(C)Cc1ccc(Cl)c(Cl)c1	-6.3	0.1	23.0
COc1cccc(/C=C/C(=O)O)c1C(C)C	/	-0.5	2.4
C[C@@H]1CN([C@@H](C)CO)C(=O)c2cc(NS(=O)(=O)c3ccc(Cl)cc3)ccc2O[C@H]1CN(C)Cc1ccc(Oc2ccccc2)cc1	-0.6	/	108.8*
COc1cc(O)cc2c1C(=O)OC(C)C2 (stereo not given)	2.0	-1.4	10.4
O=[N+]([O-])c1ccccc1C(c1c[nH]c2ccccc12)c1c[nH]c2ccccc12	2.7	?	25.7
COC(=O)c1sc(=S)sc1C(=O)OC	-8.3	-4.0	95.8*
COc1ccc(S(=O)(=O)Nc2ccc3c(c2)C(=O)N([C@@H](C)CO)C[C@@H](C)[C@H](CN(C)Cc2ccc(Cl)c(Cl)c2)O3)cc1	0.7	-1.3	117.9*
O=C(/C=C/c1c[nH]c2ccccc12)N1CCCCC1	0.0	/	52.0
Cc1cc(N(CC(=O)Nc2cc(C(F)(F)F)ccc2Cl)S(C)(=O)=O)ccc1Br	0.4	0.0	58.7
CCCC[C@@H](O)c1cc(OC)cc(=O)o1	1.5	1.7	12.9
C[C@@H]1CN([C@@H](C)CO)C(=O)c2cccc(NC(=O)Nc3ccc(C(F)(F)F)cc3)c2O[C@H]1CN(C)Cc1ccc(C(=O)Nc2ccccc2N)cc1	-4.5	/	128.0*
C[C@H](CO)N1C[C@H](C)[C@@H](CN(C)Cc2ccc(Oc3ccccc3)cc2)Oc2ccc(NC(=O)CCCCCC(=O)Nc3ccccc3N)cc2C1=O	-0.2	/	28.2
COC(=O)CN(c1ccc(C)c(C)c1)S(=O)(=O)c1ccccc1	/	-1.9	/
C[C@@H]1CCCCO[C@@H](CN(C)CC2CCCCC2)[C@@H](C)CN([C@H](C)CO)C(=O)c2cc(NC(=O)Nc3ccccc3)ccc2O1	0.2	-0.3	122.5*
C[C@@H]1CN([C@H](C)CO)C(=O)Cc2cc(NC(=O)Nc3ccc(C(F)(F)F)cc3)ccc2O[C@@H]1CN(C)C(=O)Nc1cccc2ccccc12	-3.6	-1.0	31.2
Cc1ccc(NC(=O)c2ccc3c(c2)CCO3)cc1	2.0	/	-9.4
COc1ccc(CN(CCN(C)C)c2ccccn2)cc1	/	-1.5	26.1
CC(C)c1cc(I)ccc1NC(=O)CSc1nc2ccccc2c(=O)[nH]1	/	3.4	13.0
COC(=O)c1ccc(C)c(NC(=O)CN(c2cc(Cl)c(Cl)cc2Cl)S(C)(=O)=O)c1	/	2.0	96.1*
Oc1ccc(CNc2cccc(C(F)(F)F)c2)c2cccnc12	-4.3	/	104.4*
C[C@@H]1CN([C@@H](C)CO)C(=O)Cc2cc(NS(=O)(=O)c3ccccc3)ccc2O[C@@H]1CN(C)Cc1ccccc1	-1.2	0.3	15.4
COc1cc(/C=C/C(=O)O[C@@H]2C[C@@](O)(C(=O)O)C[C@@H](O)[C@@H]2O)ccc1O	0.3	1.1	18.0
CN1C(=O)C(O)(CC(=O)c2ccco2)c2cc(Cl)ccc21 (stereo not given)	0.8	-2.5	133.0*
SMILES	PD-1 reversal	STK33 kin inh	NOMO-1 viab
CC1CCC(C(C)C)C(=O)/C1=C/c1ccc(N(C)C)cc1 (stereo not given)	-0.5	/	62.9
COc1ccccc1NC(=O)CCCC(=O)O	/	-1.3	/
C[C@H]1CN([C@@H](C)CO)C(=O)c2cc(NC(=O)C3CCCCC3)ccc2O[C@H]1CN(C)Cc1ccc2c(c1)OCO2	0.9	-2.4	91.7*
COC(=O)CCSc1ncnc2c1sc1nc(N3CCOCC3)c3c(c12)CCCC3	-3.4	-0.2	4.3
CCN1CCN(C(=O)C(C)N(c2ccccc2)S(C)(=O)=O)CC1 (stereo not given)	1.9	-1.6	-16.8
C[C@@H]1CN([C@@H](C)CO)C(=O)c2cccc(NC(=O)C3CCCCC3)c2O[C@@H]1CN(C)CC1CCCCC1	/	/	9.3
Cc1ccc(S(=O)(=O)Nc2ccc3c(c2)CC(=O)N([C@@H](C)CO)C[C@@H](C)[C@@H](CN(C)CC2CCCCC2)O3)cc1	-1.3	2.2	97.1*
C[C@H](CO)N1C[C@H](C)[C@@H](CN(C)Cc2ccc(C(=O)Nc3ccccc3N)cc2)Oc2ccc(NS(=O)(=O)c3ccc(F)cc3)cc2C1=O	1.8	/	48.4
C=CC[C@@]12C[C@@H](OC)C(=O)C(OC)=C1O[C@H](c1ccc3c(c1)OCO3)[C@H]2C	/	-13.1	/
CCc1ccc(/C(C#N)=C/C=C/c2ccccc2)cc1	-0.8	/	115.1*
C[C@@H]1CN([C@@H](C)CO)C(=O)c2cc(NC(=O)Nc3ccc(C(F)(F)F)cc3)ccc2O[C@H]1CN(C)Cc1ccc(Cl)c(Cl)c1	-3.8	3.9	115.5*
C[C@H]1CN([C@@H](C)CO)C(=O)c2cc(NC(=O)Nc3ccc(F)cc3)ccc2O[C@H]1CN(C)Cc1ccc(Oc2ccccc2)cc1	-1.5	1.4	21.9
C[C@@H]1CN([C@H](C)CO)C(=O)Cc2cc(NC(=O)Nc3ccc(C(F)(F)F)cc3)ccc2O[C@@H]1CN(C)S(=O)(=O)c1cccs1	0.1	2.0	74.0
C[C@@H]1CN([C@H](C)CO)C(=O)c2cccc(NC(=O)c3ccc(-c4nccs4)cc3)c2O[C@@H]1CN(C)Cc1ccc(C(=O)Nc2ccccc2N)cc1	-3.9	/	142.1*
COc1c(Cl)cc(C(=O)Nc2sc3c(c2C(=O)NCc2ccco2)CCC3)cc1Cl	-4.2	-2.6	13.3
CS(=O)(=O)N(CC(=O)Nc1ccc(C(F)(F)F)cc1)c1ccc(F)cc1	-3.2	-5.5	43.8
O=C1COc2ccc(S(=O)(=O)NCCOc3ccccc3)cc2N1	3.8	1.8	13.9
COc1ccc(/C=C/C(=O)c2c(OC)cc(OC)c(CC=C(C)C)c2OC)cc1	-0.3	-5.2	5.1
Cc1ccccc1-c1nnc(SCC(=O)Nc2cccc(Br)c2)n1C	0.7	0.5	41.3
Cc1ccccc1NC(=O)CCC(=O)OC1CCC(C(C)(C)C)CC1 (stereo not given)	-0.4	/	92.8*
Cc1cc(=O)n2c3ccccc3n(CC(O)Cn3ccnc3)c2c1C#N (stereo not given)	-2.7	-5.0	2.7
OC(COc1ccc(F)cc1)(c1ccc(Cl)cc1)c1ccc(Cl)cc1	-4.2	/	121.1*
CC(C)NC(=O)Nc1ccc2c(c1)CC(=O)N([C@@H](C)CO)C[C@H](C)[C@H](CN(C)Cc1ccc(C(F)(F)F)cc1)O2	0.1	-1.3	23.5
C=C(C)C(=O)Nc1ccc(O)c(-c2nc3ccccc3[nH]2)c1	-2.1	/	6.8
COc1ccc(C)cc1NC(=O)C(C)NS(=O)(=O)c1ccc(C)cc1 (stereo not given)	/	-0.8	-0.1
